PubChem BioAssay (NCI)
This is part of a sample that, as a whole, favours compounds with a hit. Of some 83,000 tested, about 20% had one in any assay.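 The endpoint reported here, percent growth, reads 100 for growth as untreated, 0 for no net growth and -100 for all cells dead.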 Values without a mark were called inactive. Activity calls are given as the source filed them. The calls were made as follows: active = growth percent below 10; inactive = the rest.

Columns and labels:
Assay in all cases: NCI-60 one-dose screen, 48 h (100 = growth as untreated, 0 = no growth, -100 = all killed)
Details in all cases: 10 µM unless noted
MOLT-4 leukemia = tested on: MOLT-4 leukemia
SR leukemia = tested on: SR leukemia
RPMI-8226 leukemia = tested on: RPMI-8226 leukemia
OVCAR-8 ovarian = tested on: OVCAR-8 ovarian
OVCAR-5 ovarian = tested on: OVCAR-5 ovarian
OVCAR-4 ovarian = tested on: OVCAR-4 ovarian
SK-OV-3 ovarian = tested on: SK-OV-3 ovarian
IGROV1 ovarian = tested on: IGROV1 ovarian
OVCAR-3 ovarian = tested on: OVCAR-3 ovarian
NCI/ADR-RES ovarian = tested on: NCI/ADR-RES ovarian
T-47D breast = tested on: T-47D breast
BT-549 breast = tested on: BT-549 breast
MDA-MB-435 melanoma = tested on: MDA-MB-435 melanoma
SW-620 colon = tested on: SW-620 colon
HCT-116 colon = tested on: HCT-116 colon
HCC-2998 colon = tested on: HCC-2998 colon
KM12 colon = tested on: KM12 colon
HS 578T breast = tested on: HS 578T breast
MCF7 breast = tested on: MCF7 breast

SMILES	growth (MOLT-4 leukemia)	growth (SR leukemia)	growth (RPMI-8226 leukemia)	growth (OVCAR-8 ovarian)	growth (OVCAR-5 ovarian)	growth (OVCAR-4 ovarian)	growth (SK-OV-3 ovarian)	growth (IGROV1 ovarian)	growth (OVCAR-3 ovarian)	growth (NCI/ADR-RES ovarian)	growth (T-47D breast)	growth (BT-549 breast)	growth (MDA-MB-435 melanoma)	growth (SW-620 colon)	growth (HCT-116 colon)	growth (HCC-2998 colon)	growth (KM12 colon)	growth (HS 578T breast)	growth (MCF7 breast)
C[C@]12C[C@@H](CO)[C@H](O)C[C@@H]1CC[C@@H]1[C@@H]2CC[C@]2(C)[C@@H](O)CC[C@@H]12	85.8%	79.4%	91.9%	96.8%	104%	105%	106%	105%	101%	99.6%	104%	78.9%	105%	101%	103%	97.9%	101%	–	–
Cc1c(C)c([N+](=O)[O-])c(C)c(C)c1[N+](=O)[O-]	100%	93%	106%	95.7%	93.8%	98.2%	117%	–	118%	107%	101%	106%	91.9%	112%	115%	104%	110%	118%	107%
COC(=O)[C@@H](C)C[C@H](Cc1ccccc1)NC(=O)c1csc([C@@H](C[C@H](C(C)C)N(C)C(=O)[C@H](C)NC(=O)[C@H]2CCCCN2C)OC(C)=O)n1	33.2%	15.8%	15.7%	26.4%	63.7%	60.3%	47.2%	47%	-0.67% (active)	87.6%	–	47.6%	-33% (active)	18.4%	–	33.8%	22.4%	6.45% (active)	–
O=C1C=C(N2C3C4CCC(C4)C32)C(=O)C=C1c1ccccc1 (centres undefined)	2.18% (active)	0.878% (active)	53.1%	72.4%	102%	48%	88.9%	–	74.5%	99.4%	6.64% (active)	93.2%	99.7%	82.6%	85%	115%	102%	102%	62.4%
O=C1OCCC1Br (centres undefined)	107%	92.3%	97.2%	96.2%	104%	107%	99.4%	110%	112%	106%	105%	85.3%	103%	103%	103%	102%	108%	–	101%
O=C(c1ccccc1O)c1[nH]c(Cl)c(Cl)c1-n1c(C(=O)c2ccccc2O)cc(Cl)c1Cl	-1.12% (active)	8.12% (active)	-30.1% (active)	8.28% (active)	18.5%	14.5%	-5.75% (active)	23%	–	-3.31% (active)	-10.1% (active)	-5.5% (active)	3.49% (active)	7.86% (active)	0.716% (active)	15.3%	-19.3% (active)	-16.9% (active)	1.43% (active)
Cn1cc(C2=C(c3cn(C4CCN(Cc5ccccn5)CC4)c4ccccc34)C(=O)NC2=O)c2ccccc21	85.7%	7.89% (active)	107%	78.8%	31.2%	76.8%	83.5%	33.9%	90.3%	84.4%	54.5%	78.3%	47.6%	47.8%	38.2%	31.4%	57.2%	–	76.1%
N#CCCNc1ccccc1	79.3%	77.1%	95.2%	114%	104%	105%	121%	119%	106%	108%	111%	108%	98.9%	103%	108%	106%	113%	–	103%
CN1CCC(c2c[nH]c3ccccc23)C1 (centres undefined)	105%	96.6%	79.7%	96.4%	77%	107%	99.4%	–	103%	94.5%	97%	–	97.9%	104%	94.2%	94.1%	107%	113%	94.8%
COC(=O)[C@@]1(O)C[C@H]2O[C@]1(C)n1c3ccccc3c3c4c(c5c6ccccc6n2c5c31)C(=O)NC4	-31% (active)	-18.3% (active)	-39.6% (active)	-43.6% (active)	-11.6% (active)	-51% (active)	-33.8% (active)	-30.4% (active)	-19.2% (active)	-40.2% (active)	-37.4% (active)	-73.9% (active)	-90.2% (active)	-19.7% (active)	-4.08% (active)	-53.4% (active)	-13.9% (active)	–	–
CCCCCC1(CCBr)C(=O)NC(=O)NC1=O	104%	94.7%	97.5%	97.3%	96.6%	111%	99.1%	112%	104%	121%	106%	90.5%	–	101%	106%	115%	109%	–	97.5%
C/C(CC(C)(C)N1CC1)=N\NC(=O)Nc1cccc2ccccc12	12.2%	20.9%	72.7%	44.1%	100%	55.8%	79.3%	38.8%	48.3%	–	55.8%	68.5%	79.6%	52.3%	46.5%	75.3%	75.9%	79.8%	24.9%
CCC1CN1CCCCN1CC1CC (centres undefined)	108%	104%	102%	101%	102%	102%	110%	102%	107%	103%	–	103%	93.7%	105%	98.7%	100%	106%	–	99.8%
Cc1c(NS(=O)(=O)c2ccccc2)ccc([N+](=O)[O-])c1Cl	73.6%	73.8%	42.4%	74.6%	89.1%	47.3%	71.3%	72.5%	42.2%	86.3%	–	–	39.8%	91.6%	73.3%	–	70.1%	64.4%	92.8%
NC1CC2CCCCC2CC1(O)c1ccccc1 (centres undefined)	85.7%	90.7%	93.6%	98.6%	95.4%	102%	107%	102%	109%	–	99.5%	102%	105%	101%	93.7%	109%	99.7%	102%	96.1%
CC1CN1CCCCN1CC1C (centres undefined)	86.2%	81.5%	94.4%	102%	102%	112%	103%	107%	103%	108%	101%	103%	111%	105%	95.7%	94.2%	104%	–	93.8%
CCOc1ccc(/C=C/[N+](=O)[O-])cc1	118%	67.5%	-36.4% (active)	101%	89.8%	87.9%	111%	86.5%	86.3%	100%	86%	80.8%	20.1%	66.6%	-31.6% (active)	23.7%	70.7%	–	–
COc1ccc2nc(NC(=O)COc3cc(/C=C\c4cc(OC)c(OC)c(OC)c4)ccc3OC)sc2c1	12.9%	28%	20.9%	24%	71.6%	49%	8.6% (active)	–	-39% (active)	-5.38% (active)	19.9%	55.4%	-45.1% (active)	25.5%	12.6%	45.5%	16.8%	-5.92% (active)	16.9%
